# Screening results from PubChem.
# TRb SRC2 PPI = qHTS for Inhibitors of the Interaction of Thyroid Hormone Receptor and Steroid Receptor Coregulator 2; Thyroid hormone receptor beta (Homo sapiens), P10828; TRbeta-SRC2 peptide binding, fluorescence polarization; receptor liganded with 1 µM T3; Potency, µM (doses to about 106 µM), hits mostly inhibitors; hit rate 0.065% among 280,000; AID 1469, 2008; also: nearly all actives have a fitted effect of over 50% in size
#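 Decrease in fluorescence polarization of 20 nM Texas Red SRC2 coactivator peptide flagged inhibition of its binding to 0.6 uM TRb LBD; 1 uM T3 included, incubation 5 hr, ex 555/em 632 nm.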
# TexasRed fluor = Total Fluorescence Counterscreen for Inhibitors of the Interaction of Thyroid Hormone Receptor and Steroid Receptor Coregulator 2 | TRb/SRC2 Texas Red total fluorescence interference | Potency, µM (highest dose often 106 µM) | hit rate 0.29% among 280,000 | AID 1479, 2009; active = well fitted curve in either direction with a large enough effect; inconclusive = small, poorly fitted or top-dose-only effect
#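 Flags fluorescent or light-absorbing compounds by total fluorescence, S + 2P, at 555 nm excitation and 632 nm emission. Mixture: 20 nM Texas Red SRC2 peptide, 0.6 uM human TRb LBD, 1 uM T3, 5% DMSO; compound exposure 5 h at ambient temperature.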
# NPSR antag = qHTS Assay for Antagonists of the Neuropeptide S Receptor: cAMP Signal Transduction. CHO-NPSR cells, cAMP TR-FRET, antagonist mode. Potency, µM (doses to about 38.3 µM), usual class: inhibitors. hit rate 1% among 220,000; also: nearly all actives have a fitted effect of over 50% in size
# Target sequence (Q6W5P4 whole entry, looked up): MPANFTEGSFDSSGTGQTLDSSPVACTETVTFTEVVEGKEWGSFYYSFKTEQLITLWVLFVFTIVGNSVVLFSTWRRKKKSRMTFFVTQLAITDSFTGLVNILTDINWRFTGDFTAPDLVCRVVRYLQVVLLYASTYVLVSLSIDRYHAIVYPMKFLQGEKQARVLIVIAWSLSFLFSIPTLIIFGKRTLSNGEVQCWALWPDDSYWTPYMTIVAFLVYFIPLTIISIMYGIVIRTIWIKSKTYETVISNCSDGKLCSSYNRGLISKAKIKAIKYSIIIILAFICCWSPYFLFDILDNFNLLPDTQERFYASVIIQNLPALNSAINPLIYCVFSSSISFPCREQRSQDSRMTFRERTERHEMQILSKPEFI
# TSHR antag = Antagonists of the Thyroid Stimulating Hormone Receptor: HTS campaign; hit rate 0.2% among 330,000; Thyrotropin receptor (Homo sapiens), P16473; TSHR-expressing cells, TSH-stimulated cAMP HTRF, 2 h; hits give low values; activity change, negative = inhibition, % at 11.5 µM; AID 504810, 2011;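 active = activity change below a set negative limit, meaning inhibition stronger than a set level, cut at about -70% in these data; inconclusive = activity change between two set negative limits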
#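 Inhibition of cAMP made by TSHR-expressing cells under TSH stimulation (4nM final, EC80; 2 h, 37 deg C) is quantified with a one-step lysis HTRF kit, anti-cAMP cryptate versus cAMP-d2.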
# FBPA coupling cs = qHTS Assay for Inhibitors of Fructose-1,6-bisphosphate Aldolase from Giardia Lamblia: Coupling assay counterscreen; hit rate 0.67% among 290,000; AID 2472, 2010; coupling enzyme system counterscreen, AmpLite Red fluorescence; activity change, negative = inhibition, % at 58.2 µM, hits read low; in the data active = activity change below about -30%
#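 Counterscreen lacking aldolase: glyceraldehyde-3-phosphate coupling-enzyme reagent preincubated 10 min at RT with compound (at 57.5 uM final), then substrate/coupling system with AmpLite Red added; fluorescence read at 525/598 nm after 20 min RT.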
# TCR act = Activators of T cell receptors: qHTS campaign. Potency, µM (top dose mostly 9.22 µM), hits mostly activators. primary human leukocytes, anti-CD3, IL-2 HTRF, 48 h. 330,000 tested, under 10 active
#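 Primary human leukocytes incubated 48 hr with anti-CD3 beads plus compound, without co-stimulation. Secreted IL-2 measured by HTRF (europium cryptate/d2 anti-IL-2 pair, 320 nm excitation, 665 nm emission).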
# Hits are given with their value; – = inactive; ? = inconclusive; · = no result shown; [ ] = another dose, or the depositor's remark. An excerpt weighted towards active compounds, which were near 1% of everything screened. Unless noted, calls follow the shape of the dose curve; as a rule, active = well fitted curve in the direction sought with a large enough effect; inconclusive = small, poorly fitted or top-dose-only effect, or another doubt; inactive = no such curve, though single readings can be large; an effect the other way counts as inactive or inconclusive.
SMILES,TRb SRC2 PPI,TexasRed fluor,NPSR antag,TSHR antag,FBPA coupling cs,TCR act
Nn1cnnc1N/N=C\c1ccc(-c2ccccc2[N+](=O)[O-])o1,–,?,–,–,-49,–
COc1ccc(F)cc1S(=O)(=O)Nc1cccc(-c2ccc(N3CCC(C)CC3)nn2)c1,–,6.3µM[quencher],·,·,·,·
Cn1c(-n2cccc2)c(-c2c(-c3ccccc3)[nH]c3c2c(=O)n(C)c(=O)n3C)c(=O)n(C)c1=O,–,25119µM[quencher],·,·,·,·
O=[N+]([O-])c1ccc(N/N=C/c2c[nH]c3ccccc23)c(S(=O)(=O)Nc2ccc(Cl)cc2)c1,–,–,16µM,–,–,–
S=C(NCc1ccccc1)Nc1ccc2ccccc2c1,·,·,·,–,·,–
CCOc1ccc(N)cc1OC,–,–,–,–,-33,–
Cc1ccc2occ(/C=N/NC(N)=S)c(=O)c2c1,–,0.35µM[quencher],–,–,–,–
COC(=O)c1ccccc1NC(=O)c1ccc2nc(Cc3ccccc3)oc2c1,–,–,·,·,·,·
N#Cc1c(-c2ccccc2)cc(C2CC2)nc1SCC(=O)c1cccs1,–,–,?,–,·,–
CCOC(=O)CS(=O)(=O)c1nc(-c2ccccc2)cc(C(F)(F)F)n1,–,–,10µM,?,–,–
O=C(O)c1cccc2cccc(-c3c4ccc(=O)c(O)c-4oc4c(O)c(O)ccc34)c12,·,·,·,·,·,–
Cc1ccccc1NC(NC(=O)OCCn1c([N+](=O)[O-])cnc1C)C(Cl)(Cl)Cl (configuration not stated),–,7.1µM[quencher],–,–,–,–
CCCOc1ccc(NC(=O)CC2C(=O)N(c3ccc(Cl)cc3)C(=O)N2CCc2ccncc2)cc1 (configuration not stated),–,–,·,·,·,·
COc1cc(C(=O)Nc2nnc(S(=O)(=O)N(C)c3ccccc3)s2)cc(OC)c1OC,–,–,·,·,·,·
O=C(COC(=O)c1ccccc1NS(=O)(=O)c1cccs1)NC1CCCCC1,–,112µM[quencher],–,–,–,–
COC(=O)CN1C(=O)S/C(=C/c2ccc(N3CCCCC3)o2)C1=O,–,–,?,–,-42.9,–
O=C(O)c1ccc(NC2=C/C(=N/S(=O)(=O)c3ccccc3)c3ccccc3C2=O)cc1,?,–,?,-74,-47,·
COc1ccccc1N1CCN(C(=O)CNS(=O)(=O)c2ccc(Br)s2)CC1,?,79µM[quencher],·,–,–,–
CCOC(=O)Cc1cc(=O)n2[nH]c(-c3ccccc3)c(-c3ccccc3)c2n1,–,–,–,–,–,–
CCCCCCCCCCCCCCCC[n+]1ccc(C(N)=O)cc1,–,–,–,–,–,–
CCC(C)NC(=O)CN1C(=O)c2cccc3cccc1c23 (configuration not stated),·,·,·,–,–,·
CCOc1ccc(N=Nc2c(=O)[nH]n3c(=O)c4c([nH]c23)CCCC4)cc1,–,–,–,–,–,–
COc1ccc(NC2=C(NCCO)C(=O)c3ccccc3C2=O)cc1,?,–,–,–,-43,–
O=C(CNCCC1=CCCCC1)Nc1ccccc1N1CCCCC1,–,–,?,–,-42,·
Cc1cc(C)nc(NS(=O)(=O)c2ccc(Br)s2)c1,–,–,–,–,-36,–
SMILES,TRb SRC2 PPI,TexasRed fluor,NPSR antag,TSHR antag,FBPA coupling cs,TCR act
Cc1cccc(NC2=C(NCCO)C(=O)c3ccccc3C2=O)c1,–,–,–,–,-35,–
COc1ccc(C2/C=C\CN(CC(C)C)C(Cc3ccccc3)C(=O)N2Cc2ccc(F)cc2)cc1 (configuration not stated),–,–,·,·,–,·
CC(=O)c1ccc(N2CCN(C(=O)NCc3noc4ccc(C)cc34)CC2)cc1,–,–,·,·,·,·
Cc1cccc(NC(=O)C2CCN(S(=O)(=O)c3ccc4c(c3)NC(=O)CO4)CC2)c1,·,·,·,-134,–,–
COc1ccc(OC)c2sc(N3CCN(C(=O)c4ccc5c(c4)CCCC5)CC3)nc12,–,–,·,·,·,·
Cc1oc(C)c2c(=O)ccc3c(c12)OC(N)=C(C#N)C3c1ccccc1Cl (configuration not stated),–,–,10µM,–,–,–
Nc1ccc2nn(-c3ccccc3)nc2c1,–,–,–,–,–,–
CC(C)C(=O)N1CCN(c2ccc(NC(=O)c3ccc([N+](=O)[O-])o3)cc2Cl)CC1,–,–,3.2µM,–,–,–
COc1ccc2[nH]c3c4c(ccc3c2c1)C(=O)C=CC4=O,–,–,?,–,-38,–
COc1cccc(C2=Nn3c(nnc3-c3ccccc3OC)SC2)c1,–,–,·,·,–,·
CCOc1ccc(CC(=O)NCC(=O)NCc2cc(=O)n(C)c(=O)n2C)cc1,·,·,·,–,–,–
CN1CCCN(C(=O)c2cc(-c3cccc4ccccc34)nc3ccccc23)CC1,–,–,–,-77,–,–
O=C(NCc1ccc(Cl)cc1)C1CCN(c2ncnc3c2nc2n3CCCCC2)CC1,–,–,·,·,·,·
COc1cc(C)ccc1OCCOc1c(Cl)cc(Cl)cc1Cl,–,–,–,–,–,–
CC(C)(C)C(O)/C(=C\c1ccc(Cl)cc1)n1cncn1 (configuration not stated),–,–,·,·,·,·
CC(C)CCCCCCCCCCCCCCC(=O)O,–,–,·,·,·,·
Cc1ccc(S(=O)(=O)N(C)C)cc1NC(=S)Nc1cccc2ccccc12,·,·,·,–,–,–
O=c1[nH]n2c(=O)c3c([nH]c2c1N=Nc1cccc(Cl)c1)CCCC3,–,–,10µM,–,–,–
COC(=O)c1cnn(-c2nc(OC)cc(OC)n2)c1C,–,–,–,–,–,–
COc1ccccc1CNC(=O)C1CCN(S(=O)(=O)c2c(C)noc2/C=C/c2c(C)cc(C)cc2C)CC1,–,–,·,·,·,·
Fc1ccc2[nH]c3c(N4CCN(c5ccccc5)CC4)ncnc3c2c1,–,–,?,-89,–,–
O=C(Nc1c2c(nn1-c1ccc(Cl)cc1)CS(=O)(=O)C2)c1ccc(Br)cc1,–,–,·,·,·,·
O=C1c2ccc3c4c(ccc(c24)C(=O)N1NC(=O)C(F)(F)F)CC3,–,–,–,–,–,–
Cc1ccc(NC(=O)Cn2c(=O)nc(-c3ccccc3F)c3cc(Cl)ccc32)c(Br)c1,–,–,·,·,·,·
CCOc1ccc2oc(=O)cc(CN3CCN(c4ccc(OC)cc4)CC3)c2c1,–,–,·,·,·,·
c1ccc(-c2nnc(-c3ccco3)o2)cc1,–,–,–,–,–,–
CC[C@H]1O[C@]2(CC[C@@H]1C)C[C@@H]1C[C@@H](C/C=C(\C)C[C@@H](C)/C=C/C=C3CO[C@@H]4[C@H](O)C(C)=C[C@@H](C(=O)O1)[C@]34O)O2,–,–,·,·,·,·
OC1(c2cccc(C(F)(F)F)c2)CCN(c2ncnc3c2[nH]c2ccc(F)cc23)CC1,–,–,13µM,·,–,–
COc1ccc(NC(=O)Cn2nnc(C(=O)NCc3cccs3)c2N)c(OC)c1,·,·,·,-132,–,–
